This is a sample that favours compounds with a hit; in the whole collection about 9.4% have one here.
Pf growth 96h – P. falciparum growth inhibition at 96 hours; Potency, µM (top dose mostly 28.7 µM), most hits filed as inhibitors; P. falciparum luciferase reporter growth, 96 h; 320,000 compounds, 6.9% hits; AID 504834
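Compounds incubated with erythrocytes infected by luciferase-expressing P. falciparum (2% hematocrit, 0.05% parasitemia final) for 96 hours, 37 C in 5% CO2. Growth inhibition scored as decreased luciferase luminescence.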
SARS PLpro yeast – SARS-CoV PLP inhibition in yeast | S. cerevisiae expressing SARS-CoV PLpro, growth rescue | Potency, µM (highest dose often 32.9 µM), hits mostly activators | 330,000 compounds, 0.19% hits | AID 485353; calls by dose curve; also: nearly all actives have a fitted effect of over 55% in size
AMA1 RON2 block – disrupts binding of P. falciparum AMA1 to RON2. AlphaScreen AMA1-biotinylated RON2 peptide binding. Potency, µM (series often up to 58.2 µM), most hits filed as inhibitors. 360,000 compounds, 0.2% hits; also: nearly all actives have a fitted effect of over 45% in size
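AMA1 (3D7) with his tag at 25 nM final met compounds first, then biotinylated RON2 peptide at 25 nM; detection used donor plus acceptor beads, 10 µg/mL apiece, read by AlphaScreen after 30 min at room temperature.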
Pf growth 48h – inhibits P. falciparum growth in the first generation, 48 h. P. falciparum luciferase growth in erythrocytes, 48 h. Potency, µM (titrated, usually from 28.7 µM), actives largely listed as inhibitors. 310,000 compounds, 5.9% hits. AID 504832
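A one-generation exposure of luciferase-tagged malaria parasites in RPMI 1640/Albumax erythrocyte culture, 37 C and 5% CO2. Inhibition is inferred from decreased luminescence after adding detection reagent.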
Numbers stand for hits; i = inactive; ? = inconclusive; nt = no result given; [ ] = dose if it differs, or a comment. Unless noted, calls follow the shape of the dose curve; as a rule, active = well fitted curve in the direction sought with a large enough effect; inconclusive = small, poorly fitted or top-dose-only effect, or another doubt; inactive = no such curve, though single readings can be large; an effect the other way counts as inactive or inconclusive.

SMILES	Pf growth 96h	SARS PLpro yeast	AMA1 RON2 block	Pf growth 48h
CC(Nc1nc(N2CCNCC2)nc2ccccc12)c1ccccc1 (stereo not given)	i	i	i	2.94µM
Cc1cccc([C@@H]2[C@@H]3C(=O)N(Cc4ccccc4)C(=O)[C@@H]3[C@]3(Cc4ccccc4)C(=O)N(c4ccc(C(F)(F)F)cc4)C(=O)N23)c1	8.3µM	i	i	8.3µM
C=CCNCCCCOc1ccc(Br)cc1C	9.3µM	i	i	i
CCCCN(CCCNc1ncnc2nc[nH]c12)c1ccccc1	12µM	i	i	?
CC1=C(C(=O)OC(C)C)C(C)NC(=O)N1 (stereo not given)	9.3µM	i	i	i
O=C(c1c(Cl)cccc1Cl)N1CCN(c2ccccn2)CC1	nt	i	i	i
Cc1cccc(N2CCN(C(=O)Cn3ccc4ccccc4c3=O)CC2)c1C	i	i	i	i
O=[N+]([O-])c1ccc(Oc2ccc(F)cc2)c2ccncc12	nt	i	i	9.3µM
C/C(=C\C(=S)Nc1ccccc1)Nc1ccc2ccccc2c1	?	i	i	9.3µM
CCCn1cc(SCC(=O)NCC2CCCO2)c2ccccc21 (stereo not given)	i	i	i	i
CC(=O)c1cccc(NC(=O)C(C)OC(=O)c2ccc(-n3cnnn3)cc2)c1 (stereo not given)	12µM	i	i	10µM
CCOc1ccc(N2C(=O)CC(N(CCc3ccc(S(N)(=O)=O)cc3)C(C)=O)C2=O)cc1 (stereo not given)	i	i	i	3.7µM
CC1CCC(NC(=O)Cn2c3c(c(-c4ccccc4Cl)cc2=O)CCC3)CC1 (stereo not given)	i	i	i	?
CCN(CC)c1ccc(NC(=O)CN(C)Cc2cccs2)cc1	i	i	13µM	?
O=C(NNC(=O)c1cc(F)c(F)cc1Cl)c1ccc(NS(=O)(=O)c2cccs2)cc1	i	i	i	i
COC(=O)c1[nH]c2cc(C)ccc2c1NC(=O)CN1CCN(C(=O)c2ccco2)CC1	3.29µM	i	i	?
CCN(CC)CCNC(=O)C(=O)Nc1ccc2c(c1)N(S(=O)(=O)c1cccs1)CCC2	?	i	i	15µM
O=C(Nc1ccc(F)cc1)C(Sc1nnc2ccccn12)c1ccccc1 (stereo not given)	i	i	i	i
CCOc1ccccc1OCC(=O)Nc1cc(S(=O)(=O)N2CCCCC2)ccc1OC	i	i	i	?
O=C(O)c1cccc(Cn2c(Cl)c(/C=N/NC(=O)c3ccc(O)cc3)sc2=O)c1	i	i	i	i
CSc1ccn(CCC(=O)O)c(=O)n1	nt	10µM	i	i
COCCN=C1N[C@@H](c2ccc(Br)cc2)C(C(=O)OC)=C(C)N1Cc1ccccc1	?	i	i	?
CCOC(=O)N1CCN(C(=O)c2ccc(OCC)c(OCC)c2)CC1	i	i	i	i
Cc1cc(C(C)(C)C)c(OC(=O)[C@@H]2OC(c3ccccc3)=C[C@H]2c2ccccc2)c(C(C)(C)C)c1	?	i	i	5.2µM
Nc1c(C(=O)NCc2ccco2)nnn1CC(=O)Nc1ccc2c(c1)OCO2	?	i	i	12µM
SMILES	Pf growth 96h	SARS PLpro yeast	AMA1 RON2 block	Pf growth 48h
Cc1sc(NC(=O)/C=C/C(=O)O)c(C(N)=O)c1-c1ccc(C(C)(C)C)cc1	i	i	i	8.28µM
COc1cc2ccccc2cc1C(=O)N1CCc2ccccc21	?	i	i	9.28µM
CCN(CC)C1CCS(=O)(=O)C1 (stereo not given)	0.19µM	i	i	i
Cc1ccc(CNC(=O)c2cc(C3CC3)nc3c2cnn3C(C)C)cc1	?	i	i	13µM
CCOC(=O)c1c(/N=C/C2C(=O)NC(=O)NC2=O)sc2c1CCC2	i[5.75 µM]	i	i	i
COc1ccc2nc(N/C(N)=N/C(=S)Nc3ccccc3)nc(C)c2c1	i	i	i	?
CCCCc1cc(O)c(CCCC)c(O)c1	i	i	i	?
Cc1cc(=O)oc2cc(OCC(=O)Nc3cccnc3)ccc12	nt	i	i	nt
CC(=O)NC(CC(=O)NCC(c1ccco1)N(C)C)c1ccccc1 (stereo not given)	i	i	i	i
COc1ccc(C(C(=O)Nc2ccc(F)cc2)N(C(=O)Cn2nnc3ccccc32)C2CC2)cc1 (stereo not given)	?	i	i	5.86µM
Cc1cccc(-n2c(O)c(C=Nc3ccccc3)c3ccccc3c2=O)n1	i	i	i	i
CC1(NC(=O)c2cc(S(=O)(=O)N3CCCCC3)ccc2Cl)CCS(=O)(=O)C1 (stereo not given)	i	i	?	nt
COc1ccc(S(=O)(=O)N(CC(=O)NCc2ccncc2)Cc2ccccc2)cc1	5.22µM	i	i	?

Compound activity (PubChem BioAssay)
